# NS1 function inh: qHTS Assay for Inhibitors of Influenza NS1 Protein Function; Potency, µM (series often up to 46.1 µM), for the others: top-dose activity, positive = more growth; 0.4% of 270,000 active; AID 2326, 2010; calls by dose curve; note: potency is the fitted concentration of half-maximal effect; actives are rising curves; nearly all actives have a fitted effect of over 50% in size
#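 Growth recovery, yeast-based: influenza A NS1 expressed in S. cerevisiae causes slow growth, and suppressors are detected by OD600. The parent strain without NS1 is used as positive control.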
# Sm TGR block: qHTS Assay for the Inhibitors of Schistosoma Mansoni Peroxiredoxins. Schistosoma mansoni thioredoxin glutathione reductase (TGR), Q962Y6. purified TGR, DTNB reduction, TNB absorbance 405 nm. Potency, µM (doses to about 114 µM), for the others: at the highest dose activity change, negative = inhibition, usual class: inhibitors. 3% of 360,000 active. AID 485364, 2010; note: potency is the fitted concentration of half-maximal effect; % is set by controls: 0 for no effect and ±100 for the full control effect; nearly all actives have a fitted effect of over 60% in size
#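 Kinetic colorimetric format: TGR-catalysed, NADPH-driven DTNB reduction monitored via TNB absorbance. Enzyme dispensed at 20 nM; compound exposure 15 min at room temperature before reaction start.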
# LmPK inh: qHTS Assay for Inhibitors of Leishmania Mexicana Pyruvate Kinase (LmPK). 0.37% of 290,000 active. purified LmPK, Kinase-Glo ATP luminescence, 1 h. Potency, µM (doses to about 57.5 µM), for the others: at the top dose activity change, negative = inhibition, usual class: inhibitors; note: potency is the fitted concentration of half-maximal effect; % is set by controls: 0 for no effect and ±100 for the full control effect
# Target sequence (Q27686 whole entry, looked up): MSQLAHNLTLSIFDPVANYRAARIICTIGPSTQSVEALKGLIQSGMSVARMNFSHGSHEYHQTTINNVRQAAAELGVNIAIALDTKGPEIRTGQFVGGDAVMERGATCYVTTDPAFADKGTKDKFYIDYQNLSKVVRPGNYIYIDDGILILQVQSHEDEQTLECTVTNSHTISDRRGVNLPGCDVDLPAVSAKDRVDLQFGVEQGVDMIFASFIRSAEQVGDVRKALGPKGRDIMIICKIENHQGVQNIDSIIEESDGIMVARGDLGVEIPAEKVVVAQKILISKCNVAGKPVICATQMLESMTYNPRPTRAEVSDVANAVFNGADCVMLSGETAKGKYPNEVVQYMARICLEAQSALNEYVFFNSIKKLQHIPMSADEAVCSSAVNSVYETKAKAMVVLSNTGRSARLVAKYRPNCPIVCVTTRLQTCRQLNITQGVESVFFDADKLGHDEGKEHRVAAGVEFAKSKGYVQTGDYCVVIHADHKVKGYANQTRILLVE
#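 Pyruvate kinase activity monitored as ATP production (luciferase luminescence). Conditions: 0.1 nM enzyme, 0.5 mM PEP, 0.1 mM ADP, 1 h, RT; normalized against uninhibited and no-enzyme wells.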
# FBPA Giardia inh: qHTS Assay for Inhibitors of Fructose-1,6-bisphosphate Aldolase from Giardia Lamblia; purified Giardia FBPA; 0.71% of 290,000 active; Potency, µM (titrated, usually from 59.6 µM), inactives show at the top dose activity, negative = inhibition, hits mostly inhibitors; note: potency is the fitted concentration of half-maximal effect; % is set by controls: 0 for no effect and ±100 for the full control effect; nearly all actives have a fitted effect of over 55% in size
#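 40 nM FBPA preincubated 10 min at RT with compound (up to 57.5 uM final), then substrate plus GAPDH/TPI/NAD/arsenate coupling and diaphorase/resazurin added. Fluorescence read after 20 min at RT, 525/598 nm.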
# TbPYK inhibitor: qHTS of Trypanosoma Brucei Inhibitors. 0.12% of 410,000 active. Potency, µM (titrated, usually from 76.8 µM), for inactives: at the top dose activity, negative = inhibition, hits mostly inhibitors. AID 624173, 2012. TbPYK enzyme, Kinase-Glo Plus ATP luminescence, 45 min; note: potency is the fitted concentration of half-maximal effect; % is set by controls: 0 for no effect and ±100 for the full control effect; nearly all actives have a fitted effect of over 50% in size
#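 TbPYK + substrate in 50 mM TEA pH 7.2, 100 mM KCl, 10 mM MgCl2, 0.05% BSA, 0.01% Tween-20; cpd pinned; ADP 130 uM final; 45 min RT; Kinase-Glo Plus 10 min; luminescence endpoint.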
# RE007 growth inh: qHTS Assay for Inhibitors of the HIV-1 protein Vpr; S. pombe RE007 Vpr strain, BacTiter-Glo ATP luminescence, 24 h; 0.21% of 360,000 active; Potency, µM (titrated, usually from 92.2 µM), inactives show at the top dose activity change, negative = less growth, actives largely listed as inhibitors; active = well fitted falling curve with a large enough effect; inconclusive = small, poorly fitted or top-dose-only effect; inactive = no such curve, though single readings can be large or run the other way; note: potency is the fitted concentration of half-maximal effect; % is set by controls: 0 for no effect and ±100 for the full control effect; nearly all actives have a fitted effect of over 50% in size
#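 Fission yeast RE007 carrying one integrated HIV-1 vpr copy, seeded at OD 0.01 in PMG+AL medium with 23 nL pinned compound. Grown 24 h at 30 degrees; viability read by BacTiter-Glo luminescence after 5 min.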
# Flu NS1 inh: Assay for Inhibitors of Influenza NS1 Protein Function: Hit Validation; 1,400 tested, under 10 active; activity change, negative = inhibition, % at 32.9 µM; shares compounds with NS1 function inh; influenza NS1 function cell assay, 15-point titration; calls by dose curve; note: 0% is about no effect
# The depositor's hits bear a star; u = inconclusive; x = no result given; [ ] = another dose, or the depositor's remark. Hits are enriched below; roughly 3.5% of the tested compounds scored in any of these assays. Unless noted, calls come from the whole dose curve; as a rule, active = well fitted curve in the direction sought with a large enough effect; inconclusive = small, poorly fitted or top-dose-only effect, or another doubt; inactive = no such curve, though single readings can be large; an effect the other way counts as inactive or inconclusive.
SMILES,NS1 function inh,Sm TGR block,LmPK inh,FBPA Giardia inh,TbPYK inhibitor,RE007 growth inh,Flu NS1 inh
CN(C)CCN(Cc1ccccc1)S(=O)(=O)c1cccc2cccnc12,0%,x,x,x,x,x,x
O=C(Nc1cc(Oc2ccccc2)cc([N+](=O)[O-])c1)C12CC3CC(C1)CC(n1cnc(Cl)n1)(C3)C2,2.2µM*,8%,2%,-2%,6%,17%,u
CCN(CC)c1ccc(C=C(c2nnnn2-c2ccccc2)c2nnnn2-c2ccccc2)cc1,7.9µM*,1%,2%,0%,1%,4%,15
Cc1ccccc1C(=O)Nc1cccc(C(=O)Nc2ccccc2C(=O)O)c1,11µM*,-17%,-5%,11%,7%,0%,14
CCOC(=O)c1cc(-c2ccccc2)n(CCC(=O)NCc2ccccc2Cl)c1C,x,11%,x,x,0%,x,x
O=c1oc2cc(OCc3c(F)cccc3Cl)ccc2cc1-c1ccccn1,-11%,-27%,-1%,6%,-3%,2%,x
C=CCN1CCc2cccc3c2C1Cc1ccc(O)c(O)c1-3 (stereo not drawn),11µM*,x,x,u,x,x,-20
CCN1CCN(CCNC(=O)c2ccc(CS(=O)(=O)c3c(Cl)cccc3Cl)o2)CC1,u,2%,-1%,2%,-1%,0%,-16
COc1ccc(S(=O)(=O)N2CCOC2CNC(=O)C(=O)NCCc2c[nH]c3ccccc23)cc1C (stereo not drawn),14µM*,-8%,-2%,-2%,-15%,1%,1
CCn1c(Cc2c(C)[nH]c3ccccc23)nnc1SCC(=O)NCc1ccco1,5%,0%,9%,1%,-11%,-5%,x
COc1cc(/C=C\C(=O)NCc2ccc3c(c2)cc(C)n3C)cc(OC)c1OC,u,5%,8%,-8%,2%,3%,3
CCCOc1ccc(NC(=O)C2CC(=O)N/C(=N/N=C(C)/C=C/c3ccc(N(C)C)cc3)S2)cc1 (stereo not drawn),u,-30%,-2%,-2%,1%,-14%,x
CCCCCCCCCCCCC/C=C/[C@@H](O)[C@H](CO)NC(=O)CCCCCCC,x,x,x,-1%,x,x,x
CCc1ccccc1NC(=S)/N=C(\N)Nc1nc(C)c2cc(C)ccc2n1,u,-2%,2%,0%,2%,8%,-29
COc1ccc(Cn2c(CO)cnc2SCc2ccc(F)cc2)cc1,x,2%,x,x,-10%,x,x
COc1cccc(CNC(=O)CCc2c(C)c3cc4c(C)coc4c(C)c3oc2=O)c1,x,-3%,x,x,-5%,x,x
CCOC(=O)c1ccc(S(=O)(=O)NCC(c2ccc(N(C)C)cc2)c2c[nH]c3ccccc23)cc1 (stereo not drawn),8.9µM*,1%,5%,-3%,-18%,-17%,u
CC(CCC(=O)Nc1nncs1)C(=O)O (stereo not drawn),u,7%,1%,0%,-1%,10%,x
CCOC(=O)c1c(NC(=O)CSc2cn(CCNC(=O)c3ccc(OC)c(OC)c3)c3ccccc23)sc2c1CCC2,x,-5%,x,x,0%,x,x
COc1ccccc1NS(=O)(=O)c1ccc(C)c(NC(=O)c2ccc(S(=O)(=O)N3CCCCCC3)cc2)c1,20µM*,-6%,6%,-1%,3%,6%,7
N#CCCn1cc(C(CC(=O)c2ccc(Br)cc2)C(=O)O)c2ccccc21 (stereo not drawn),8.9µM*,u,11%,10%,-8%,19%,17
CCN(C(=O)c1cc2c(s1)-c1ccccc1OC2)c1cc(Cl)ccc1OC,x,-2%,x,x,5%,x,x
CC(C)c1ccc2occ(CC(=O)Nc3cccc(C(F)(F)F)c3)c2c1,x,11%,x,x,1%,x,x
CCOc1ccc(CNC(=O)c2cnc3sc(N(CC)CC)nn3c2=O)cc1,x,4%,x,x,-1%,x,x
CN(N=O)c1cc(O)ccc1O,18µM*,x,x,-24%,x,x,u
SMILES,NS1 function inh,Sm TGR block,LmPK inh,FBPA Giardia inh,TbPYK inhibitor,RE007 growth inh,Flu NS1 inh
Cc1cccc(NS(=O)(=O)c2cccc(C(=O)Nc3cccc(C(=O)O)c3)c2)c1,2.2µM*,7%,5%,-6%,3%,7%,31
CCOC(=O)C1=C(c2ccccc2)NC(SCC(=O)Nc2ccccc2C)=C(C#N)C1c1ccco1 (stereo not drawn),11µM*,-21%,3%,-5%,8%,8%,u
O=C(NCc1ccccc1)c1ccc(/C=N/O)nc1,-3%,4%,-4%,2%,9%,7%,x
C/C=C/COC(=O)c1[nH]c2c(c1C)C(=O)CC(c1ccc(N(C)C)cc1)C2 (stereo not drawn),13µM*,-19%,1%,-21%,-4%,8%,u
Cc1ccc(-n2c(Cn3c(C)nc4ccccc43)n[nH]c2=S)cc1,u,5%,-21%,-25%,u,13%,22
COC(=O)c1ccccc1NC(=O)C1CCCCC1C(=O)O (stereo not drawn),5µM*,5%,-4%,6%,-17%,-2%,3
Cc1ccc(N2C(=O)CC(Sc3nccc(C)n3)C2=O)cc1 (stereo not drawn),0%,u,0%,5%,-3%,-6%,x
CC1=C(C(=O)N2CCCC(N3CCN(c4ccccc4C)CC3)C2)OCCO1 (stereo not drawn),2.5µM*,-5%,5%,-2%,-4%,18%,1
Cc1cc(O)c(C=O)c(O)c1C(=O)O,x,x,x,-1%,x,x,x
Cc1cc(C)cc(NS(=O)(=O)c2ccc3[nH]cc(C(=O)N4CCc5ccccc54)c(=O)c3c2)c1,22µM*,-7%,2%,11%,4%,8%,11
Cn1c(=O)n(C/C=C/c2ccccc2)c(=O)c2c1nc1n2CCN1c1ccccc1,x,7%,x,x,-4%,x,x
CC(=O)Nc1sc2c(c1C(c1ccccn1)N1CCCC1)CCCC2 (stereo not drawn),x,-2%,2%,-25%,-5%,-3%,x
O=S(=O)(Nc1ncnc2c1oc1ccccc12)c1ccc(Cl)s1,1.1µM*,u,1%,15%,-1%,16%,-1
Cc1c(/C(O)=C2\C(=O)C(=O)N(CCCN(C)C)C2c2ccccc2)cnn1-c1ccccc1 (stereo not drawn),1%,3%,1%,-2%,1%,13%,x
CS(=O)(=O)Nc1cccc(C2=NN(C(=O)c3ccco3)C(c3ccco3)C2)c1 (stereo not drawn),-17%,-34%,1%,-7%,3%,18%,x
CC(C)NC(=O)c1ccc2c3n(nc2c1)-c1ccc(Cl)cc1CO3,1%,9%,-4%,-5%,-9%,-1%,x
CN(C)/C=C1\SC(=S)N(c2ccc(Br)cc2)C1=O,u,-3%,-18%,-1%,-20%,-3%,-10
COc1cc(/C=C/C(=O)Nc2nnc(CC(C)C)s2)cc(OC)c1OC,u,-9%,3%,-1%,-3%,11%,-4

# Screening data: PubChem, National Center for Advancing Translational Sciences (NCATS)
